The record followed here is PubChem BioAssay AID1851 (National Center for Advancing Translational Sciences (NCATS), 2009).

One may read the AC50 as the concentration at which the activity in the assay is half-maximal.

Out of some 16,000 compounds screened, about 5,800 (36%) were called active. Not shown: some 23% with an inconclusive outcome. The list shows a part of the results. Values without a mark were called inactive. Calls follow the shape of the dose curve; as a rule, active = well fitted curve in the direction sought with a large enough effect; inconclusive = small, poorly fitted or top-dose-only effect, or effect the other way; inactive = no such curve, though single readings can be large or run the other way.
% is scaled to controls: 0 for no effect and ±100 for the full control effect.

In this test the target is Cytochrome P450 2C19 (Homo sapiens) (UniProt P33261). The test can be described thus: Cytochrome panel assay with activity outcomes. Particulars: recombinant CYP, pro-luciferin dealkylation, luminescence, p450-cyp2c19; series mostly up to 57.1 µM; activity, negative = inhibition: at the top concentration.
Chain of Cytochrome P450 2C19 (Homo sapiens) (P33261 whole entry, looked up): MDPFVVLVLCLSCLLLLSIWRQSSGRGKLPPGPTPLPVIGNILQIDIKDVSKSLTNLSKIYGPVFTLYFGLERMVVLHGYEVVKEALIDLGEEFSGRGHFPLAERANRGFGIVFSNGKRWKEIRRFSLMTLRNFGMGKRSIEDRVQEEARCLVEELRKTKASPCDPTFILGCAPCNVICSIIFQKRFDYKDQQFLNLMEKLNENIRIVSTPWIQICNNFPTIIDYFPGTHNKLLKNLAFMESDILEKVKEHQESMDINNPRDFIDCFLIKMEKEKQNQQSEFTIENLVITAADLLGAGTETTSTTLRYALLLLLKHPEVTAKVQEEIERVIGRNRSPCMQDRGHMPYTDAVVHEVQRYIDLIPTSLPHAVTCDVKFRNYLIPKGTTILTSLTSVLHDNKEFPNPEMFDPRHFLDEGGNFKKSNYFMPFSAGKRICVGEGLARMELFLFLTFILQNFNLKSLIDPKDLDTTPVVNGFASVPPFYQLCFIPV
For the compound `COc1ccc(C(=O)C(OC(=O)CNC(=O)c2ccco2)c2ccccc2)cc1` (configuration not stated), the AC50 was 10 µM (active).
On to `CCCN(CCC)CCCNC(=O)CS(=O)Cc1nc(-c2ccc(OC)c(OC)c2)oc1C` (configuration not stated), for which the “activity, negative = inhibition” value is -24.7%.
On to `COc1ccc(-c2cc([C@H](O)[C@@H]3CCCCN3)c3ccccc3n2)cc1`, for which the AC50 was 3.98 µM (active).
On to `C[C@H]1O[C@@H](CC(=O)O)Cc2c1c(O)c1c(O)cc(-c3cc(=O)c4c(=O)c5c(c(=O)c=4c3=O)C[C@H](CC(=O)O)O[C@@H]5C)c(O)c1c2O`, for which the activity, negative = inhibition was -5.68% [at 11.4 µM].
Regarding `CN(C)CC(O)COc1cccc(OCC(O)CN(C)C)c1` (configuration not stated), the “activity, negative = inhibition” value was -26.1%.
Turning to `CO[C@@H]1COC(=O)C/C=C\[C@H](C)COC(=O)[C@H](C)NC(=O)C/C=C\[C@H]1C`, the “activity, negative = inhibition” value is -28.2% [at 11.4 µM].
Consider `COc1ccc(Oc2nc(C)cc(C)c2S(=O)(=O)c2ccc(C)cc2)cc1`, for which the AC50 was 14.1 µM (active).
As for `CCN1CCC[C@@H]1CNC(=O)c1cc(S(N)(=O)=O)ccc1OC`, the “activity, negative = inhibition” value was -20.4%.
Still for that read-out and setting: the figure for `CC[C@H](C)[C@@H]1O[C@]2(CC[C@@H]1C)C[C@H]1C[C@H](CC=C(C)[C@@H](O[C@@H]3C[C@H](OC)[C@H](O[C@@H]4C[C@H](OC)[C@H](O)[C@H](C)O4)[C@H](C)O3)[C@@H](C)C=CC=C3CO[C@@H]4[C@@H](O)C(C)=C[C@@H](C(=O)O1)[C@]34O)O2` is 33.6% [at 25.6 µM].
Consider `CCOC(=O)c1cccc2c1-c1ccccc1/C2=N/O`, for which the AC50 was 7.94 µM (active).
As to `COc1ccc(N2CCN(C(=S)Nc3cc(C)ccc3C)CC2)cc1`, the AC50 was 5.62 µM (active).
With `Cc1ccc(S(=O)(=O)N(CC(=O)NCCC2=CCCCC2)Cc2ccccc2F)cc1`, the AC50 was 4.47 µM (active).
For the compound `OCCN1CCN(CC/C=C2\c3ccccc3Sc3ccc(C(F)(F)F)cc32)CC1`, the activity, negative = inhibition was -2.39% [at 25.6 µM].
In the case of `CN1CCC(N(C)C(=O)CCc2nc3ccccc3c(=O)[nH]2)CC1`, the “activity, negative = inhibition” value was 11.4%.
Turning to `Clc1ccc(SCc2cc(-c3ccccc3)no2)cc1`, the AC50 is 1.12 µM (active).
As to `Cc1cc(C)n(-c2ccc(F)cc2)c(=O)c1C(=O)O`, the “activity, negative = inhibition” value was 10.6%.
Consider `COc1ccc(C[C@@](C)(N)C(=O)O)cc1OC`, for which the “activity, negative = inhibition” value was -38% [at 25.6 µM].
For `O=c1c(-c2ccc(Cl)cc2)nc2cnc(N3CCOCC3)nc2n1CCc1ccccc1`, the “activity, negative = inhibition” value was -18.1%.
With `O=C1C(=O)c2ccccc2C(O)=C1C(CCc1ccccc1)C1=C(O)c2ccccc2C(=O)C1=O`, the activity, negative = inhibition is 21.7% [at 11.4 µM].
Take `C[N+](C)(C)CCCSc1nc2ccccc2[nH]1`: the activity, negative = inhibition was 32.5% [at 11.4 µM].
For the compound `Cn1c(-c2sc(=S)n(-c3ccccc3)c2N)nc2ccccc21`, the AC50 is 1.41 µM (active).
For the compound `CCCc1c(O)c2ccccc2n(-c2ccccc2)c1=O`, the AC50 is 11.2 µM (active).
For the compound `CC(C)=CC(=O)Nc1nnc(C(C)C)s1`, the AC50 is 25.1 µM (active).
As for `COc1ccccc1OCCn1cc(C(=O)c2ccco2)c2ccccc21`, the AC50 was 1 µM (active).
In the case of `O=C(CCCCCn1c(=O)[nH]c2ccsc2c1=O)NCc1ccc2c(c1)OCO2`, the AC50 is 10 µM (active).
On to `CS(=O)(=O)Nc1cccc(-c2nc(N3CCOCC3)c3ccccc3n2)c1`, for which the “activity, negative = inhibition” value was -36.3%.
As to `O=c1oc2cc(Oc3ccc(C(F)(F)F)cc3[N+](=O)[O-])ccc2c2c1CCCC2`, the “activity, negative = inhibition” value was -6.74%.
In the case of `Cc1c(NC(=O)C(Sc2ccccc2)c2ccccc2)cccc1[N+](=O)[O-]` (configuration not stated), the AC50 is 0.891 µM (active).
As to `CCOc1ccc(CC(=O)Nc2sc(Cc3ccccc3)c(C)c2C(N)=O)cc1OCC`, the AC50 was 4.47 µM (active).
Still for that read-out and setting: for `COc1ncc2nc(-c3cccs3)c(=O)n(C)c2n1` the value was “inactive”.
As to `O=C(c1cc(C(F)(F)F)cc(C(F)(F)F)c1)N1CCC[C@@]2(CCN(Cc3nccs3)C2)C1`, the “activity, negative = inhibition” value is -12.7%.
With `CC(=O)N=c1sccn1CC(=O)c1ccc([N+](=O)[O-])cc1`, the AC50 was 10 µM (active).
On the same count and under the same terms, the figure for `Cc1ccc(NC(=O)c2ccc(NCC3CCCO3)c([N+](=O)[O-])c2)cc1Cl` (configuration not stated) is 5.01 µM (active).
Take `CCOC(=O)c1c(NC(=O)CSc2nnnn2C)sc(C)c1C`: the AC50 is 10 µM (active).
Turning to `CN(NC(=O)NN)c1ncc(C(F)(F)F)cc1Cl`, the AC50 is 10 µM (active).
Take `COc1ccc(/C(C)=N/NC(=O)c2ccc(CSc3cccc4cccnc34)cc2)cc1OC`: the AC50 is 2.51 µM (active).
As for `CC(Sc1nnc(Cc2cccs2)n1C1CCCCC1)C(N)=O` (configuration not stated), the AC50 is 39.8 µM (active).
Consider `COc1ccc(-n2c(=O)c(-c3cn(C)c4ccccc34)nc3cncnc32)cc1`, for which the AC50 is 15.8 µM (active).
For the compound `C[C@@]12C(=O)OC(=O)[C@@]1(C)[C@@H]1CC[C@@H]2O1`, the “activity, negative = inhibition” value is -37.1%.
`COc1ccccc1N/C(=N/S(=O)(=O)c1ccc(C)cc1)c1ccc(Cl)cc1`: the AC50 is 4.47 µM (active).
`CCn1nc(C(=O)Nc2ccccc2C)c(Cl)c1Cl`: the “activity, negative = inhibition” value is -24.3%.
For `Cc1cc2c(nc1C)CCCN2C[C@@H](O)CN1CCN(C)CC1`, the activity, negative = inhibition was 4.3% [at 11.4 µM].
In the case of `C[C@@]12C[C@H](O)[C@@H]3[C@H](CCC4=CC(=O)CC[C@]43C)[C@H]1CC[C@@H]2c1csc(N)n1`, the half-maximal activity concentration (AC50) was 3.98 µM (active).
For the compound `O=C(Cn1nc(C(F)F)cc1C(F)F)N/N=C/c1ccc2c(c1)OCO2`, the AC50 is 1.58 µM (active).
Still for that read-out and setting: for `Cc1cc(C)c2[nH]c(=O)c(CN(Cc3ccco3)C(=O)c3cccs3)cc2c1` the value was 1.78 µM (active).
Regarding `CNc1cc(-c2ccccc2CN(C)C)ncn1`, the “activity, negative = inhibition” value is 17.8%.
Consider `CC(=O)N1CCC2(CC1)CN(c1ccccn1)C2`, for which the “activity, negative = inhibition” value is 9.66%.
`COc1ccc(-n2c(=O)cnc3cnc(OC)nc32)cc1`: the “activity, negative = inhibition” value was 8.17%.
With `CN(C)C(=O)c1ccc(-c2cc(NCc3cccnc3)ncn2)cc1`, the “activity, negative = inhibition” value was 6.59%.
As to `COC(=O)c1cccc(NC(=O)CCCOc2ccccc2)c1`, the AC50 is 2.24 µM (active).
Turning to `Cc1ccc(C)c(Nc2nc3nonc3nc2N2CCOCC2)c1`, the AC50 was 25.1 µM (active).
With `O=C(/C=C\NCC(=O)c1ccccc1)c1ccc(F)cc1`, the AC50 is 2 µM (active).
On the same count and under the same terms, for `CC1(C)CC2(CC(c3cccs3)c3cc(Cl)c(O)cc3O2)NC(=S)N1` (configuration not stated) the value was 2.82 µM (active); for `CO/N=C(/CNC(=O)c1cccc(Cl)c1)c1ccc(Cl)cc1`, 0.708 µM (active).
Consider `COC(=O)/C=C\CCc1coc(/C=C\CNC(=O)OC)n1`, for which the activity, negative = inhibition was 31.7% [at 11.4 µM].
Take `CCOc1nc(NCCc2ccc(OC)c(OC)c2)nc(NC(C)(C)CO)n1`: the AC50 was 6.31 µM (active).
With `COc1ccc(-n2c(=O)c(-c3cccc(C#N)c3)nc3cnc(N4CCNCC4)nc32)cc1`, the “activity, negative = inhibition” value was -21.4%.
Regarding `O=C(O)CCc1ccc(-c2ccccc2)[nH]1`, the “activity, negative = inhibition” value is -7.89% [at 11.4 µM].
As to `COc1ccccc1CN1CCCC2(CCN(C(=O)c3ccco3)CC2)C1`, the “activity, negative = inhibition” value was 8.58%.
In the case of `Cc1ccc(CS(=O)(=O)CCC(=O)N2CCOCC2)cc1`, the “activity, negative = inhibition” value is -8.97%.
Same read-out and setting: for `Cc1ccc(/C=N/NC(=O)CSc2nc3nc(C)cc(C)n3n2)cc1` the value was -39.3%.
As to `COc1ccc2c(c1)CCc1sc(NC(=O)c3ccc(C)cc3)nc1-2`, the AC50 is 3.55 µM (active).
On to `CCCNC(=O)c1c(C)cc(=O)oc1C`, for which the “activity, negative = inhibition” value is 3.91%.
Turning to `Cc1ccc(NC(=O)c2cccc(N(C)C)c2)cc1NC(=O)c1ccc(O)cc1`, the AC50 entry was “inactive”.
As to `O=C(Nc1ccn(Cc2ccccc2F)n1)c1ccc(COc2cc(Cl)ccc2Cl)o1`, the AC50 was 0.708 µM (active).
`COc1ccc(NS(=O)(=O)c2ccc(I)cc2)cc1N1CCN(C)CC1`: the “activity, negative = inhibition” value was -0.637%.
Turning to `C[N+](C)(C)CCC(=O)c1cccc2ccccc12`, the “activity, negative = inhibition” value was -12.3%.
In the case of `N#CCCn1c(=O)cnc2cnc(Oc3ccccc3)nc21`, the “activity, negative = inhibition” value was -18.7%.
In the case of `O=C(O)Cc1cc(Cl)ccc1O`, the “activity, negative = inhibition” value is 42.6% [at 11.4 µM].
In the case of `CCOC(=O)N1CCN(C(=O)c2cnc3n(c2=O)CCS3)CC1`, the “activity, negative = inhibition” value is -14.5%.
Consider `CO/N=C(/C)CCC(=O)OC[C@@H]1O[C@H](C#Cc2ccccc2)C=C[C@@H]1Oc1ccc(C)cc1`, for which the AC50 was 3.98 µM (active).
For `CCOc1ccc(C(Nc2ccc(C)cc2)P2(=O)OCC(C)(C)CO2)cc1` (configuration not stated), the AC50 is 25.1 µM (active).
For the compound `C[C@@H](C(=O)O)[C@@H]1C[C@@]1(C)[C@@H](NC(=O)OCc1ccccc1)c1ccccc1`, the “activity, negative = inhibition” value is -18.6%.
Still for that read-out and setting: for `CC(C)C(=O)Nc1ccc(C(=O)NNC(=O)C(c2ccccc2)c2ccccc2)cc1` the value was -14.8%.
In the case of `[Cu].[O-]/N=C1/C(=[OH+])Nc2ccccc21.[O-]Nc1c(O)[nH]c2ccccc12`, the activity, negative = inhibition was 2.58% [at 11.4 µM].
Take `COc1cccc(/C=N/NC(=O)c2cccc([N+](=O)[O-])c2)c1OS(=O)(=O)c1ccc(C)cc1`: the AC50 was 4.47 µM (active).
Regarding `Oc1c(Cl)cc(C(c2cc(Cl)c(O)c(Cl)c2)C(c2cc(Cl)c(O)c(Cl)c2)c2cc(Cl)c(O)c(Cl)c2)cc1Cl`, the AC50 is 2.51 µM (active).
For `S=C1SCN(CCN2CCOCC2)CN1Cc1ccccc1`, the AC50 is 10 µM (active).
Take `CC(C)CN1CCCC2(CCN(C(=O)c3cccn3C)CC2)C1`: the “activity, negative = inhibition” value was 23.7%.
For the compound `CC(C)[C@H](NC(=O)OC(C)(C)C)[C@@H](O)CC(=O)OC(C)(C)C`, the activity, negative = inhibition was -17.9% [at 11.4 µM].
Turning to `NCCC(=O)O`, the “activity, negative = inhibition” value was 20.3%.
On to `CCOC(=O)c1sc(NS(=O)(=O)c2ccccc2)nc1C`, for which the “activity, negative = inhibition” value was -24.1%.
As to `COc1ccc2[nH]cc(CCNc3ncncc3-c3ccc(C(=O)N(C)C)cc3)c2c1`, the AC50 is 10 µM (active).
Take `O=C(O)/C=C\C(=O)N1Cc2cc3ccccc3nc2C1`: the activity, negative = inhibition is 21.9% [at 11.4 µM].
With `COc1ccccc1-c1ccc2ncnc(N3CCOCC3)c2c1`, the AC50 is 1.26 µM (active).
Turning to `CCN(CC)CC#CCC(C)(c1ccccc1)c1ccccc1`, the AC50 is 0.447 µM (active).
For `C[C@H](N=C(NC#N)Nc1ccncc1)C(C)(C)C`, the “activity, negative = inhibition” value is 5.2%.
Take `C[C@@H](C(=O)Nc1ccc2ccccc2c1)[C@@H]1C[C@@]1(C)[C@@H](NC(=O)c1cnccn1)c1ccccc1`: the “activity, negative = inhibition” value was -42.8%.
For `O=C(CN(Cc1ccco1)C(=O)c1ccccc1)Nc1ccc(Cl)c(Cl)c1`, the AC50 was 3.16 µM (active).
`CC(=O)N[C@@H](CC(=O)O)C(=O)O`: the activity, negative = inhibition is 26.4% [at 25.6 µM].
Take `CCC(Sc1nc2n[nH]c(C)c2c(=N)n1-c1cccc(Cl)c1)C(=O)NCCOC` (configuration not stated): the AC50 is 10 µM (active).
On to `CN(C)CCCn1cnc2cc(Cl)c(Cl)cc21`, for which the activity, negative = inhibition is 51.6% [at 11.4 µM].
Take `Cc1cc(C)n(CC(O)COc2ccccc2)n1` (configuration not stated): the AC50 was 8.91 µM (active).
Same read-out and setting: the figure for `CC(=O)c1sc(N)c(C(=O)OC(C)C)c1C` is 1.58 µM (active).
Take `c1ccc(-n2cnc3cc(NCc4cccs4)ccc32)cc1`: the AC50 is 2.82 µM (active).
Regarding `CCOC(=O)c1cnc(-c2ccccc2)nc1Oc1ccc(Cl)cc1`, the “activity, negative = inhibition” value is 3.77%.
For `Cc1cccc(-n2ncc3c(Nc4c(C)n(C)n(-c5ccccc5)c4=O)ncnc32)c1`, the “activity, negative = inhibition” value was 39.7%.
